From PubChem BioAssay
Tau ThT inhib: tau fibrillization inhibition (ThT binding). recombinant tau K18 P301L, heparin-induced fibrillization, ThT fluorescence. Potency, µM (series often up to 57.4 µM), without a hit: at the highest dose activity, negative = inhibition, usual class: inhibitors. 270,000 compounds, 2.1% hits. AID 1460; note: potency is the fitted concentration of half-maximal effect; nearly all actives have a fitted effect of over 55% in size
Target sequence (P10636 561-689 P618L limits assumed): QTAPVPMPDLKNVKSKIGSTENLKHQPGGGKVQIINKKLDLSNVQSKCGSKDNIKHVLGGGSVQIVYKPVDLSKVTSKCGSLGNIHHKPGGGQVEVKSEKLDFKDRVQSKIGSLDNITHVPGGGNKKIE
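Fibril formation assay: tau K18 P301L at 15 uM with trace Alexa 594 label, heparin inducer 20 uM, pH 7 sodium acetate buffer, 37 C for 6 hr; endpoint ThT signal.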
Tau fluor counter: counter-screen for tau fibril formation inhibitors; tau K18 P301L Alexa594 fluorescence, heparin fibrillization; Potency, µM (titrated, usually from 57.7 µM), without a hit: top-dose activity change, negative = decrease; AID 1463; 280,000 compounds, 0.93% hits; note: potency is the fitted concentration of half-maximal effect; nearly all actives have a fitted effect of over 55% in size
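Human tau K18 P301L (15 uM unlabeled, 0.24 uM Alexa 594-labeled) in 100 mM sodium acetate pH 7 with 20 uM heparin, 6 hr at 37 C. ThT 30 uM added, 1 hr ambient; Alexa 594 FP and total fluorescence read at 555/632 nm.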
Tau fibril FP: tau fibrillization inhibition (FP). P10636. K18 P301L tau heparin fibrillization, Alexa594 FP, 6 h. Potency, µM (doses to about 57.7 µM), for inactives: at the highest dose activity, negative = inhibition, most hits filed as inhibitors. 280,000 compounds, 0.39% hits. AID 1468; note: potency is the fitted concentration of half-maximal effect; nearly all actives have a fitted effect of over 55% in size
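Compound effects on tau fibrillization are measured by Alexa 594 fluorescence polarization (ex 555, em 632 nm). K18 P301L tau is used at 15 uM with 0.24 uM labeled tracer, and 20 uM heparin induces aggregation over 6 hr at 37 C.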
Coupling enz: counter-screen for Giardia aldolase inhibitors: coupling enzyme system; coupling enzyme system counterscreen, AmpLite Red fluorescence; activity change, negative = inhibition, % at 58.2 µM, hits read low; 290,000 compounds, 0.67% hits; AID 2472; in the data active = activity change below about -30%
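Activity here indicates interference with the coupling reaction, not aldolase inhibition. Compounds at 57.5 uM final met coupling enzymes for 10 min at RT; substrate and AmpLite Red detection followed, with a 525/598 nm fluorescence read after 20 min.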
Sfp PPTase inh: blocks B. subtilis Sfp PPTase activity; Q9F4F7; Biochemical Sfp PPTase activity, qHTS; Potency, µM, without a hit: largest response in the series, negative = inhibition, hits mostly inhibitors; 310,000 compounds, 3.5% hits;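 note: the enzyme is Sfp with the accession as filed and its product quenches rhodamine fluorescence; potency is the fitted concentration of half-maximal effect; 0% = enzyme reaction without inhibitor and -100% = no enzyme wells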
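Sfp 15 nM + cpd, 15 min RT; start w/ rhodamine-CoA 5 uM, BHQ-2-YbbR 12.5 uM (final); 50 mM Hepes pH 7.6, 10 mM MgCl2, 0.01% NP-40, 0.01% BSA; read 525/598 nm at 0 and 30 min.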
G9a inh: inhibitors of human histone lysine methyltransferase G9a; Q96KQ7; G9a H3K9 monomethylation, AlphaScreen, 2 h; Potency, µM (top dose mostly 102 µM), without a hit: top-dose activity, negative = inhibition, usual class: inhibitors; 350,000 compounds, 8.8% hits; AID 504332; note: potency is the fitted concentration of half-maximal effect; nearly all actives have a fitted effect of over 75% in size
Target sequence (Q96KQ7 913-1193 limits assumed): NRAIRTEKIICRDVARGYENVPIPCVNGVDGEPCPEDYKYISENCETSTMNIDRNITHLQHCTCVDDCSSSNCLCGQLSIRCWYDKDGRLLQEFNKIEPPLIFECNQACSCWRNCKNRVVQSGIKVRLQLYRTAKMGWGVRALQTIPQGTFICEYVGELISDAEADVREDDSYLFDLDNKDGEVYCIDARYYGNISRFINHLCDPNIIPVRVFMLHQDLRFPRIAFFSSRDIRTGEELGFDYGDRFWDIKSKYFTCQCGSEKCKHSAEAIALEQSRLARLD
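Quantitative HTS format: methyltransferase activity on a biotin-tagged H3K9 peptide is measured by AlphaScreen, using a rabbit anti-monomethyl-H3K9 antibody with streptavidin donor and anti-IgG acceptor beads. Final levels are 20 nM enzyme, 500 nM peptide, 20 uM SAM; 2 h RT.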
The depositor's hits bear a star; ? = inconclusive; / = no result shown; [ ] = remark or other dose. Hits are enriched below; roughly 11% of the tested compounds scored in any of these assays. Unless noted, calls come from the whole dose curve; as a rule, active = well fitted curve in the direction sought with a large enough effect; inconclusive = small, poorly fitted or top-dose-only effect, or another doubt; inactive = no such curve, though single readings can be large; an effect the other way counts as inactive or inconclusive. Unless noted, % is set by controls: 0 for no effect and ±100 for the full control effect.

SMILES	Tau ThT inhib	Tau fluor counter	Tau fibril FP	Coupling enz	Sfp PPTase inh	G9a inh
O=c1cc(N2CCCCC2)c(-c2ccccc2)nn1Cc1cccc(Cl)c1	?	-4%	1%	4	35µM*	3%
Cn1ccc2cc(NC(=O)Nc3cccnc3)ccc21	?	14µM*[quencher]	?	1	-5%	/
CCOC(=O)c1c(-c2cccs2)csc1NC(=O)CN(CC)CC	-12%	-8%	5%	0	-18%	-9%[12.7 µM]
Cc1ccc(-c2ccc(=O)n(CC(=O)N3CCN(c4cccc(C)c4)C(C)C3)n2)cc1 (centres undefined)	?	-3%	7%	-1	-4%	6%[12.7 µM]
Cc1cc(C(=O)O)c(=O)[nH]c1C	1%	-1%	-1%	/	13%	71µM*
O=C1Nc2ccc([N+](=O)[O-])cc2OC1CCN1CCOCC1 (centres undefined)	-16%	-5%	-2%	2	25%	-5%
O=C(NCc1cccnc1)c1ccc(S(=O)(=O)N2CCOCC2)cc1	-2%	-3%	0%	1	4%	0%
COc1cc(O)oc1C=Nc1ccc(Cl)cc1	?	-21%	?	-2	0%	-4%[12.7 µM]
Cc1cc(C)n2nc(SCC(=O)Nc3c(C)n(C)n(-c4ccccc4)c3=O)nc2n1	-6%	-3%	0%	4	6%	45µM*
O=C(NCc1ccco1)c1cc2ccc(O)cc2oc1=O	-10%	-15%	4%	14	28µM*	-26%[59 µM]
CN(C)S(=O)(=O)c1ccc(/C(O)=C2/C(=O)C(=O)N(Cc3cccnc3)C2c2ccco2)cc1 (centres undefined)	?	-9%	-8%	0	-12%	?
Cc1cc2cc(C(c3nnnn3C(C)(C)C)N(Cc3ccco3)CC3CCCO3)c(=O)[nH]c2cc1C (centres undefined)	?	-9%	-7%	/	-17%	21%[0.0925 µM]
Cc1noc(C)c1-c1ccc2ncnc(NCc3ccc(-c4ccccc4)cc3)c2c1	/	/	/	-1	-3%	/
CCOC(=O)c1sc(=S)n(-c2cc(F)ccc2F)c1N	2%	-4%	-3%	-2	56µM*	26%[0.501 µM]
NCCc1nnc(SCC(=O)Nc2cccc(Cl)c2)o1	/	/	/	/	9%	50µM*
COc1cc(CCN2C(=O)N[C@@H](c3ccccc3)C(C(C)=O)=C2C)cc(OC)c1OC	1%	0%	2%	7	-17%	/
O=C(O)c1ccc(-n2c(-c3cc(-c4ccco4)[nH]n3)n[nH]c2=S)cc1	-16%	-6%	-7%	1	45µM*	4%[0.501 µM]
C#CCSc1nc(-c2ccccc2)cc(-c2ccccc2)c1C#N	-17%	?	?	/	/	1%[59 µM]
C=CCOc1ccccc1CNc1cccc(F)c1	?	?	9%	-2	5%	95%[59 µM]
Cc1ccc(S(=O)(=O)NCCc2nnc3ccc(SCC(=O)Nc4c(C)cc(C)cc4C)nn23)cc1	-1%	-6%	-2%	/	/	-10%[59 µM]
Fc1cc(F)cc(Nc2nc(Cl)nc(NC3CCCC3)n2)c1	/	/	/	/	/	10%[0.501 µM]
O=C(CN1CCCCC1)Nc1ccccc1	-1%	-1%	-3%	3	18%	-6%
Clc1cccc(CSc2ncn(-c3ccccc3)n2)c1	-13%	-21%	-15%	-6	-7%	6.3µM*
Oc1ccc(Br)cc1CNc1cccc2cccnc12	/	/	/	-19	-1%	16%[0.501 µM]
Cc1ccc([N+](=O)[O-])c(C)[n+]1C	?	?	-4%	-8	-25%	3.5µM*
SMILES	Tau ThT inhib	Tau fluor counter	Tau fibril FP	Coupling enz	Sfp PPTase inh	G9a inh
O=C(COC(=O)c1ccc2ncsc2c1)Nc1cc([N+](=O)[O-])ccc1Cl	/	/	/	/	/	6%[12.7 µM]
CN(C)CCNc1oc(COc2ccc(Cl)cc2Cl)nc1C#N	?	-9%	-4%	-2	4%	/
Cc1cccc(-c2nc(SCC(=O)Nc3ccc4c(c3)OCO4)c(-c3ccccc3)[nH]2)c1	?	6.3µM*[quencher]	?	/	/	?
C=CCNC(=S)Nc1sc2c(c1C#N)CCCC2	-17%	-15%	-2%	2	?	45µM*
COc1cc2c(cc1NC(=O)COC(=O)C(CCSC)NC(=O)c1ccccc1Cl)oc1ccccc12 (centres undefined)	-12%	-26%	?	1	-7%	?
Cc1ccc(CS(=O)(=O)c2ncc(Cl)c(C(=O)Nc3nnc(C(C)C)s3)n2)cc1	?	-16%	?	10	?	45µM*
CCOc1ccc(CN2CCN(CCCc3ccccc3)CC2CCO)cc1 (centres undefined)	/	/	/	-1	-1%	/
COCCn1c(C)cc(C(=O)COC(=O)c2ccc3c(c2)NC(=O)CS3)c1C	?	-17%	-8%	-1	?	40µM*
CCN(CCNC(=O)C1CCN(S(=O)(=O)c2cccc3nsnc23)CC1)c1ccccc1	-8%	-18%	7%	-4	-1%	50µM*
O=C(CSc1ncccn1)NC(=O)Nc1ccc2c(c1)OCCO2	-13%	-3%	6%	0	5%	45µM*
COC(=O)C1=C(C)N(Cc2ccccc2)C(=O)/C1=C\c1ccco1	16µM*	?	-12%	2	-26%	28µM*
COc1ccccc1CNS(=O)(=O)c1cc(C(=O)Nc2cccc(C(F)(F)F)c2)ccc1F	2%	?	?	/	/	9%[59 µM]
NC(=S)N=Nc1c(O)[nH]c2ccccc12	?	-17%	-5%	1	?	?
CN(C)CCCN(C(=O)CCOc1ccccc1)c1nc2c(F)cccc2s1	?	-4%	?	4	50µM*	22µM*
COc1ccc(Nc2c(-c3ccc(C)o3)nc3cc(C)ccn23)cc1	?	?	-2%	/	/	16µM*
O=C(Nc1cccc(Cl)c1)C1CCCN(c2nn3cc(-c4ccc(F)cc4)nc3s2)C1 (centres undefined)	-12%	?	?	/	/	?
S=c1[nH]ccn1-c1ccccc1Cl	-1%	1%	7%	0	0%	16µM*
COc1ccc(C2C(C(=O)c3ccco3)=C(O)C(=O)N2CC2CCCO2)cc1 (centres undefined)	13%	11%	5%	-6	18%	?
Cc1ccc(S(=O)(=O)NC(=O)C2CCCCC2)cc1	/	/	/	/	/	6%[2.33 µM]
CCc1ccc(NC(=O)Cn2cnc3sc(C)c(S(=O)(=O)N4CCN(c5ccccc5OC)CC4)c3c2=O)cc1	-13%	?	3%	/	/	11%[59 µM]
